Inconclusive results are not listed. Active and inactive are the calls of the source. Calls follow the shape of the dose curve; as a rule, active = well fitted curve in the direction sought with a large enough effect; inconclusive = small, poorly fitted or top-dose-only effect, or another doubt; inactive = no such curve, though single readings can be large; an effect the other way counts as inactive or inconclusive.
Legend:
[1] = target: Metallo-beta-lactamase type 2 (Klebsiella pneumoniae) (UniProt C7C422); assay: qHTS to identify inhibitors of the New Delhi Metallo-beta-lactamase (NDM): assay validation screen against the NCATS LOPAC Collection (AID 1794843);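 also: nitrocefin turnover by NDM-1 measured as 485 nm absorbance at plateau; series mostly up to about 38 µM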
Metallo-beta-lactamase type 2 (Klebsiella pneumoniae), sequence (C7C422 whole entry, looked up): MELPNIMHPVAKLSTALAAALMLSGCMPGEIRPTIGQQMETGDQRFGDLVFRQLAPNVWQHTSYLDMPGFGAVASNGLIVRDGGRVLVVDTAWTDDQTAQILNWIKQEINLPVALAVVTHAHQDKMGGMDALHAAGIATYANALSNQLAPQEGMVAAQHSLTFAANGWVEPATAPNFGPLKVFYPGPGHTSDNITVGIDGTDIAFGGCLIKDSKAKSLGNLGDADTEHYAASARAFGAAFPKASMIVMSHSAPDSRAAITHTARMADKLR
In short: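 Nitrocefin hydrolysis (50 uM substrate stock) by NDM-1, 2 nM final, was followed by 485 nm absorbance after compound preincubation; buffer was 50 mM HEPES pH 7.0, 1 uM ZnSO4, 0.01% Tween20.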

[2] = target: Glutathione peroxidase 1 (Homo sapiens) (UniProt P07203); assay: Primary qHTS Assay for Inhibitors of Recombinant Selenoprotein Glutathione Peroxidase 1 (GPX1) (AID 1845191); also: nearly all actives have a fitted effect of over 65% in size
Glutathione peroxidase 1 (Homo sapiens), sequence (P07203 whole entry, looked up): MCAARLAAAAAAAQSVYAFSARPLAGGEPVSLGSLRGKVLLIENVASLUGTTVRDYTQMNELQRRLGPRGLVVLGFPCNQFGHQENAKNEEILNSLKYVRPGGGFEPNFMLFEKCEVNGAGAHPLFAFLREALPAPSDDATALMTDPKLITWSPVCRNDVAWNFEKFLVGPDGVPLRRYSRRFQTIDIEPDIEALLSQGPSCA
In short: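 Recombinant GPX1 (10 nM final) was preincubated with compound for 30 min at room temperature, then reacted with 1 mM GSH, 0.5 mM CHP, 0.5 mM NADPH and 100 nM glutathione reductase; NADPH fluorescence (340/450 nm) was read at 0 and 15 min.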

[3] = target: Phospholipid hydroperoxide glutathione peroxidase GPX4 (Homo sapiens) (UniProt P36969); assay: Primary qHTS Assay for Inhibitors of Recombinant Selenoprotein Glutathione Peroxidase 4 (GPX4) (AID 1845192); also: nearly all actives have a fitted effect of over 65% in size
Phospholipid hydroperoxide glutathione peroxidase GPX4 (Homo sapiens), sequence (P36969 whole entry, looked up): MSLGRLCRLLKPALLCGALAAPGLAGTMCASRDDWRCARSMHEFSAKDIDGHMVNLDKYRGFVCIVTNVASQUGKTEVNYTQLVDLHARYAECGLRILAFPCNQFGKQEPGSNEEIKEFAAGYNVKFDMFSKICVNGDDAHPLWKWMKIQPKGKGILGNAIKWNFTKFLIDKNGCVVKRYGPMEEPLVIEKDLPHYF
In short: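 GR-coupled readout: 100 nM GR, 1 mM GSH, 0.5 mM NADPH; NADPH fluorescence (ex 340/em 450 nm) read at t=0 and after 15 min RT. GPX4 200 nM, preincubated 30 min with compound; substrate 0.5 mM CHP.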

[4] = target: Luciferin 4-monooxygenase (Photinus pyralis) (UniProt P08659); assay: Primary firefly luciferase (FLuc) qHTS assay for identification of artifact compounds. (AID 1845220); conditions: outcome: dose series up to 54.1 µM; also: nearly all actives have a fitted effect of over 60% in size
In short: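 In this counter-screen for luciferase artifacts, test compounds met substrate (10 uM each luciferin and ATP) before 10 nM enzyme started the reaction. Light output was measured 5 min later.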

[5] = Primary fluorescence-based thiol-reactive (MSTI) qHTS assay for identification of artifact compounds. (AID 1845221);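 also: series mostly up to about 54 µM; thiol-reactive compounds lower the probe fluorescence signal; nearly all actives have a fitted effect of over 65% in size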
In short: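 A multi-concentration qHTS design tested compounds against 4 uM MSTI, pH 7.4 phosphate-buffered saline. Plates were protected from light for 1 h at room temperature before imaging fluorescence.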

[6] = test system: Nanoluciferase (engineered Oplophorus gracilirostris luciferase); assay: Primary Nanoluciferase (NLuc) qHTS assay for identification of artifact compounds. (AID 1845222);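 also: NLuc secreted into diluted conditioned medium of S16 cells; series mostly up to about 54 µM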
In short: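 Using secreted nanoluciferase in S16 culture medium (0.22 um filtered, 1:55 dilution), compounds were preincubated 15 min at RT. Signal was generated with Nano-Glo reagent (1:100) over 5 min.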

Measured: Potency

CN(CCOc1ccc(NS(C)(=O)=O)cc1)CCc1ccc(NS(C)(=O)=O)cc1
inactive: [1] | [2] | [3]

CC1(C)O[C@H]2CC(=O)OC[C@]23[C@H]2CC[C@@]4(C)[C@H](c5ccoc5)OC(=O)[C@H]5O[C@]54[C@]2(C)C(=O)C[C@@H]13
inactive: [2] | [4] | [5] | [6]

COc1ccc(CCN(C)CCCC(C#N)(c2ccc(OC)c(OC)c2)C(C)C)cc1OC (stereo not given)
inactive: [2]

CC(C)NCC(O)COc1ccc(CCOCC2CC2)cc1 (stereo not given)
inactive: [1] | [2] | [3]

CS(=O)(=O)CCNCc1ccc(-c2ccc3ncnc(Nc4ccc(OCc5cccc(F)c5)c(Cl)c4)c3c2)o1
inactive: [2] | [4] | [5]

Nc1ccn([C@H]2CC[C@@H](CO)O2)c(=O)n1
inactive: [1] | [2] | [3]

CNCCCC12CCC(c3ccccc31)c1ccccc12
inactive: all assays above

COc1ccccc1OCC(O)CN1CCN(CC(=O)Nc2c(C)cccc2C)CC1 (stereo not given)
inactive: [2]

O=C1Cc2cc(CCN3CCN(c4nsc5ccccc45)CC3)c(Cl)cc2N1
inactive: [1] | [2] | [4] | [6]

Cc1ccc(-c2cc(C(F)(F)F)nn2-c2ccc(S(N)(=O)=O)cc2)cc1
not listed: [3]
inactive: all other assays above

Cc1cn([C@H]2C[C@H](N=[N+]=[N-])[C@@H](CO)O2)c(=O)[nH]c1=O
inactive: [2] | [3]
